This is one part of the list. The source made the active and inactive calls.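 The calls were made as follows: active = activation above the screen-wide mean activation plus 3 SD (cut at about 8% in these data); inactive = the rest.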
experiment: activators of NFAT-driven beta-lactamase reporter, confirmation, counter-screen for GALR2 agonist project, CHO NFAT-bla cells, FRET readout (AID 865); conditions: at 5.6 µM, stronger effect = higher value;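 also: 0% = DMSO with PBS wells and 100% = thapsigargin positive control wells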

SMILES | activation
CCOc1ccc(C(O)Cn2c(=N)n(CCN3CCCCC3)c3ccccc32)cc1 (configuration not stated) | -2.38% (inactive)
Cc1ccc(CCC(=O)Nc2ncc(Cc3cc(Cl)ccc3Cl)s2)o1 | 13.5% (active)
CC1(C)CC(=O)C=C(NCCN2CCNCC2)C1 | -2.3% (inactive)
O=c1oc2cc(O)ccc2cc1-c1ccc(F)cc1 | 7.16% (inactive)
COC(=O)c1ccc(NC(=O)C(C)N2C(=O)c3ccccc3C2=O)cc1 (configuration not stated) | -1.44% (inactive)
Cc1csc(NC(=O)c2ccc(-c3ccc(Cl)cc3Cl)o2)n1 | 0.5% (inactive)
CCN(C(=O)CSc1ncn[nH]1)c1cccc2ccccc12 | -1.97% (inactive)
CCOc1ccc2nc(Nc3nc4ccc(NC(C)=O)cc4s3)sc2c1 | 59.5% (active)
COc1ccccc1N1N=C(c2cccs2)CC1c1ccccc1 (configuration not stated) | 6.25% (inactive)
O=[N+]([O-])c1ccccc1SNc1ccccn1 | -1.98% (inactive)
COc1cc(SC#N)ccc1N=Cc1c(C)[nH]n(-c2ccc(C)cc2)c1=O | 9.72% (active)
Cc1ccc(Cc2c(C)nc3nc(SCC(=O)NCCN4CCOCC4)nn3c2C)cc1 | -0.81% (inactive)
CC(=O)N(Cc1cccs1)C1CCOC(C)(C)C1 (configuration not stated) | -3.67% (inactive)
OC(COc1cccc2ccccc12)CN1CCN(c2ccccn2)CC1 (configuration not stated) | 0.34% (inactive)
CCCOc1ccc(C(=O)C(CCC(CNCC)C(=O)c2ccc(OCCC)cc2)CNCC)cc1 (configuration not stated) | 0.75% (inactive)
Fc1ccc(N2N=C(c3cccs3)CC2c2ccco2)c(F)c1 (configuration not stated) | 0.42% (inactive)
CC/C(C)=N/Nc1nc2sc3c(c2c(=O)[nH]1)CC(C)(C)OC3 | -1.22% (inactive)
